According to PubChem BioAssay (NCATS):

Target: Glucocorticoid receptor (Homo sapiens) (UniProt P04150)
Experiment: GR-GFP Redistribution (AID 450)
Conditions: U2OS GR-GFP nuclear translocation, laser cytometry, 2 h;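 active = compounds whose dose series gives a full or clear partial fitted curve of increased nuclear translocation; inconclusive = weak partial curve or effect only at the top dose; inactive = no dose-dependent translocation response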
Description: NIH Molecular Libraries Screening Centers Network [MLSCN]
NIH Chemical Genomics Center [NCGC]
The glucocorticoid receptor (GR) Redistribution assay (BioImage) enables the visualization of GR cytoplasmic to nuclear translocation by the use of a GR-GFP fusion. GR is normally cytosolic, however ligands such as dexamethasone, cause nuclear translocation where the protein binds to response elements and interacts with various co-factors to modulate transcription. Because both functional agonists and antagonists can induce nuclear translocation, this assay can detect ligands regardless of their effects on gene expression. GR-GFP expressing U20S cells were used here. Dexamethasone was the positive control for translocation and data normalization. Detection of nuclear translocation was performed in 1536-well plates using the Acumen laser scanning plate cytometer (TTP LabTech). Validation of this assay and a detailed protocol have been described.
NCGC Assay Protocol Summary:
GR-GFP U2OS cells were maintained in DMEM with Glutamax and high glucose, 1% v/v penicillin-streptomycin, and 0.5 mg/mL Geneticin. For cell culture, 10% […] fetal bovine serum (FBS) was used (Invitrogen #26140-079). For cell plating 10% dextran, charcoal-stripped FBS (Hyclone SH30068.03) was used. U2OS cells were trypsin treated, suspended in medium, and passed through a 40 um basket filter. The cells were seeded at 600 cells/5 uL/well into clear-bottom black sided 1536-well plates and incubated for approximately 20 hrs, 37degC, 5%, CO2 in a tissue culture incubator. Twenty-three nL of compound was delivered by pin tool and the plates were incubated as above for 2 hrs. The compounds were tested as a 7-point titration ranging from 46 uM to 0.6 nM. The cells were fixed using the Kalypsys Washer/Dispenser station. The fixing protocol involved aspiration of the cell media, addition of 6 uL/well of PBS, aspiration of PBS, addition of 5uL/well of 100% methanol, aspiration of methanol, and addition of 3 uL/well PBS with 1.5 uM propidium iodide (PI). The plates were read by the Acumen Explorer using a 1 x 8 um scan of the whole well area. PI fluorescence triggered the collection of PI and GFP signals. A nuclei population was defined by a 10 to 100 um width and depth filter that eliminated small and large fluorescent particles. Two subpopulations of nuclei were then defined by peak intensity of GFP fluorescence to obtain translocated and untranslocated objects. The number of translocated objects was used for data normalization.
Keywords: NIH Roadmap, MLSCN, MLI, MLSMR, sOGT, qHTS, NCGC
Potency is read from the fitted curve at half-maximal effect.

Glucocorticoid receptor (Homo sapiens), sequence (P04150 whole entry, looked up): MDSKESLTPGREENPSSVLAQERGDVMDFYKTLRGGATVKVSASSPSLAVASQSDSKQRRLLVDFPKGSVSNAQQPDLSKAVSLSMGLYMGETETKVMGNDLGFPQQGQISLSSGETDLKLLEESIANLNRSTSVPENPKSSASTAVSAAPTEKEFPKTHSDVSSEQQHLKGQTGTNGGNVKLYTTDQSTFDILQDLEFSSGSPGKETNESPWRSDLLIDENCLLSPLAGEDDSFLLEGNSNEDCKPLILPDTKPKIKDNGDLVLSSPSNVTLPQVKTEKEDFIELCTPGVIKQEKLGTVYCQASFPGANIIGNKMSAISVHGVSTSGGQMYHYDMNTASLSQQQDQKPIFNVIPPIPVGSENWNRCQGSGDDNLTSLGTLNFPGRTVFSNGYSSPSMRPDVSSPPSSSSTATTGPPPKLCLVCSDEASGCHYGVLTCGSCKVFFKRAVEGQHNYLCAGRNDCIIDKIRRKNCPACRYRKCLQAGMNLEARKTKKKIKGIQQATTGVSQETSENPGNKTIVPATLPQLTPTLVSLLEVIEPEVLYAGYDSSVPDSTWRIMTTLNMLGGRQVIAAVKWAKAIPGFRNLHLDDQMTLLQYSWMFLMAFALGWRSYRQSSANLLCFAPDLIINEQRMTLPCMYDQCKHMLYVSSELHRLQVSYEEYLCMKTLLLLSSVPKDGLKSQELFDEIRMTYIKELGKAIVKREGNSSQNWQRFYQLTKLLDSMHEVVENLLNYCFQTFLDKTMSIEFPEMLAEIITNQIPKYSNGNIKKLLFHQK

Potency, inactive:
N=C(N)c1ccc(-c2ccc(-c3ccc(C(=N)N)cc3)o2)cc1 > 46 µM
C/C(=N\NC(N)=S)c1ccc[nH]1 > 46 µM
CN1CCC(n2[nH]c(-c3ccccc3)c(Cc3ccccc3)c2=O)CC1 > 46 µM
c1ccc(-c2ccc(-c3ccc(C4=NCCN4)cc3)o2)cc1 > 46 µM
C[C@@]12CC(=O)[C@@H]3[C@@H](CCC4=CC(=O)CC[C@]43C)[C@@H]1CC=C2CC(=O)O > 46 µM
O=C(NNS(=O)(=O)c1ccccc1)c1cccnc1 > 46 µM
CN(CCc1ccccn1)c1ccc2c(c1)Cc1ccccc1-2 > 46 µM
O=C(O)c1ccc(NCc2nc3cc4ccccc4cc3[nH]2)cc1 > 46 µM
CN(C)CCN(c1ccccn1)c1ccccn1 > 46 µM
C(=Nc1ccc2c(c1)Cc1ccccc1-2)c1ccccn1 > 46 µM
c1ccc(C[n+]2cccc(-c3cc4ccccc4[nH]3)c2)cc1 > 46 µM
O=c1[nH]c(SCc2cccc([N+](=O)[O-])c2)nc2nc[nH]c12 > 46 µM
Cc1[nH]c2ccccc2c1-c1cc(-c2cc(-c3c(C)[nH]c4ccccc34)on2)no1 > 46 µM
O=C(O)[C@H]([C@H]1NCCS1)N1Cc2ccccc2C1 > 46 µM
O=C(O)C[C@H](Cc1ccccc1Cl)C(=O)O > 46 µM
C[n+]1cccc(/C=C\c2ccc3cccc(O)c3n2)c1 > 46 µM
N#CCCn1c(=O)c(-c2ccccc2)nc2cnc(OCc3ccccc3)nc21 > 9.22 µM
CC(=O)O[C@H]1CC[C@@]2(C)C(=CC[C@@H]3[C@@H]4CC[C@H](c5cc(C(F)(F)F)n(C(C)=O)n5)[C@]4(C)CC[C@@H]32)C1 > 46 µM
Nc1nc(N)nc(CC(=O)O)n1 > 46 µM
c1ccc(CSCCc2ccncc2)cc1 > 46 µM
CN(Cc1cc(C(C)(C)C)cc(Br)c1O)Cc1cc(C(C)(C)C)cc(Br)c1O > 46 µM
c1ccc2c(CN3CCN(Cc4c[nH]c5ccccc45)CC3)c[nH]c2c1 > 46 µM
O=C(O)CCCc1ccc2ccccc2c1 > 46 µM
Cc1ccccc1C(=N)c1ccccc1Cc1cccc2ccccc12 > 46 µM
CSc1nc(C)cc(Nc2ccc(O)c(CN3CCOCC3)c2)n1 > 46 µM
O=C(O)CCCSc1ccccc1 > 46 µM
O=C(O)CCC/C=C\C[C@H]1[C@@H](/C=C\[C@@H](O)C2Cc3ccccc3C2)[C@H](F)C[C@H]1O > 46 µM
O=C(O)[C@H]1CCCC[C@@H]1C(=O)Nc1nc2ccccc2[nH]1 > 46 µM
Clc1ccc(Cl)c(SCCCN2CCNCC2)c1 > 46 µM
O=C(O)CC1(C(=O)O)CCCCC1 > 46 µM
C/C(=N/Nc1nc(C)cc(=O)[nH]1)C(=O)O > 46 µM
CN(Cc1cc(Cl)cc(Cl)c1O)Cc1c(O)ccc2ccccc12 > 46 µM
O=C(O)CCCN1CCCCC1 > 46 µM
C[C@H]1CN(CCO)CCN1c1ccccc1 > 46 µM
Cc1ccc(S(=O)(=O)N[C@H](C(=O)O)C(C)C)cc1 > 46 µM
O=C(O)/C=C\[C@H](O)c1ccc(Cl)cc1 > 46 µM
CCCCCCCCCCCCC/C=C\[C@H](O)[C@H](N)CO > 46 µM
Clc1ccc(C=Nc2ccc3c(c2)Cc2ccccc2-3)c(Cl)c1 > 46 µM
Cc1cc(O)c(C(C)C)cc1C1(c2cc(C(C)C)c(O)cc2C)OC(=O)c2ccccc21 > 46 µM
O=S(=O)(c1cccc(C(F)(F)F)c1)N1c2ccccc2-n2cccc2[C@H]1c1cccnc1 > 46 µM
